This passage reports progeny production results from the supplement of paper PMC10732440.

± gives the standard deviation of the averaged measurements.

One assay relates to Caenorhabditis elegans N2 infected with Nematocida parisii ERTm1. Kind of assay: progeny production relative to DMSO uninfected control; higher = more progeny despite microsporidia infection (inhibition of infection with low host toxicity). Conditions: infection time 6 days; 40 µM. Here is the method: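 Bleach-synchronised C. elegans N2 L1 larvae (100 per well) were grown in 96-well plates in K-medium with 5x E. coli OP50 and 15,000 N. parisii spores/uL, plus Pandemic Response Box compound at 100 uM or 40 uM (1% DMSO), for 6 days at 21 C with shaking. Worms were stained with Rose Bengal, scanned on a flatbed scanner and counted with WorMachine. Progeny production is given as % of the DMSO uninfected control (triplicate wells), so higher values mean the compound restores progeny despite infection.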
`N#C/C(=C1/SC[C@H](c2ccc(Cl)cc2Cl)S1)n1ccnc1` returned a progeny production of 3.11 ± 0.38%.

Take `Clc1ccc(Cn2c(CN3CCCC3)nc3ccccc32)cc1`: the progeny production was determined as 3.41 ± 1.9%. Take `CC(C)=CCC/C(C)=C/CNCCNC1C2CC3CC(C2)CC1C3` (stereo unspecified): the progeny production is 6.62 ± 1.2%. `CC(C)(C)c1cccc(-c2nc3cc(C(=N)N)ccc3[nH]2)c1O` displayed a progeny production of 2.13 ± 0.25%. In turn, `COc1ccc(SCC(=O)N2c3ccccc3Sc3ccccc32)cc1` returned a progeny production of 5.84 ± 2.3%. `Cn1cncc1[C@@](N)(c1ccc(Cl)cc1)c1ccc2c(c1)c(-c1cccc(Cl)c1)cc(=O)n2C` registered a progeny production of 2.71 ± 0.38%. Same read-out and setting: the same measure for `C=C(C)[C@@H]1CC[C@]2(C(=O)O)CC[C@]3(C)[C@H](CC[C@@H]4[C@@]5(C)CC[C@H](O)C(C)(C)[C@@H]5CC[C@]43C)[C@@H]12`: 6.56 ± 0.21%; for `O=C1NC(=O)C(Br)=C1Br`: 12.2 ± 12%; for `CCCc1ccc(-c2cc3cn([C@H]4C[C@H](O)[C@@H](CO)O4)c(=O)nc3o2)cc1`: 3.62 ± 2.5%. `COc1ccc(NC(=O)c2cc3ccccn3n2)cc1` returned a progeny production of 9 ± 5.7%. The same measure, in the same setting: the same measure for `C[C@@H](O)[C@H](N)C(=O)NS(=O)(=O)c1cccc(-c2ccc3[nH]ncc3c2)c1`: 3.15 ± 1.8%. Still for that read-out and setting: in the case of `Clc1cccc(-c2nnc(-c3ccccc3)o2)c1` it was 1.33 ± 1.1%; in that of `NC(=O)c1ccccc1NC(=O)c1ccc(C(=O)Nc2ccccc2C(N)=O)cc1`, 8.47 ± 2.6%. The same measure, in the same setting: the same measure for `Cc1cc(CCCOc2c(C)cc(-c3noc(C(F)(F)F)n3)cc2C)on1`: 1.93 ± 0.29%; for `Nc1cc(-c2nc3ccccc3[nH]2)n[nH]c1=O`: 6.4 ± 6.5%; for `CN(Cc1ccc(C(C)(C)C)cc1)Cc1cccc2ccccc12`: 5.41 ± 2%. For `O=C(O)c1sccc1S(=O)(=O)n1ccc2cc(Br)ccc21`, the progeny production was 5.86 ± 1.6%. `COc1ccc(NS(=O)(=O)c2ccc(Cl)s2)cn1` gave a progeny production of 4.12 ± 0.52%. `O=C(CP(=O)(O)O)NCCc1cccc(Oc2ccccc2)c1` showed a progeny production of 4.04 ± 0.94%. On the same count and under the same terms, in the case of `Nc1cc(N)c2nc(-c3ccccc3)c(Nc3ccc(F)cc3)nc2c1` it was 4.57 ± 1.7%. On the same count and under the same terms, in the case of `NC(=S)N/N=C/c1ncccc1N` it was 8.43 ± 4.5%.

Still in this assay, the particulars now being: infection time 6 days; 100 µM.
For `N#C/C(=C1/SC[C@H](c2ccc(Cl)cc2Cl)S1)n1ccnc1`, the progeny production was determined as 4.59 ± 2.5%. Same read-out and setting: in the case of `Clc1ccc(Cn2c(CN3CCCC3)nc3ccccc32)cc1` it was 6.88 ± 1.8%; in that of `CC(C)=CCC/C(C)=C/CNCCNC1C2CC3CC(C2)CC1C3` (stereo unspecified), 30 ± 23%. The same measure, in the same setting: the same measure for `CC(C)(C)c1cccc(-c2nc3cc(C(=N)N)ccc3[nH]2)c1O`: 20.4 ± 23%; for `COc1ccc(SCC(=O)N2c3ccccc3Sc3ccccc32)cc1`: 14.1 ± 5.9%.

`Cn1cncc1[C@@](N)(c1ccc(Cl)cc1)c1ccc2c(c1)c(-c1cccc(Cl)c1)cc(=O)n2C`: the progeny production came to 8.73 ± 2.4%. Still for that read-out and setting: the same measure for `C=C(C)[C@@H]1CC[C@]2(C(=O)O)CC[C@]3(C)[C@H](CC[C@@H]4[C@@]5(C)CC[C@H](O)C(C)(C)[C@@H]5CC[C@]43C)[C@@H]12`: 9.57 ± 2%; for `O=C1NC(=O)C(Br)=C1Br`: 30.7 ± 9.8%.

The compound `CCCc1ccc(-c2cc3cn([C@H]4C[C@H](O)[C@@H](CO)O4)c(=O)nc3o2)cc1` gave a progeny production of 11 ± 5.5%. The same measure, in the same setting: the same measure for `COc1ccc(NC(=O)c2cc3ccccn3n2)cc1`: 13.6 ± 6%; for `C[C@@H](O)[C@H](N)C(=O)NS(=O)(=O)c1cccc(-c2ccc3[nH]ncc3c2)c1`: 20.2 ± 20%. Take `Clc1cccc(-c2nnc(-c3ccccc3)o2)c1`: the progeny production turned out to be 4.24 ± 2.4%. Still for that read-out and setting: the same measure for `NC(=O)c1ccccc1NC(=O)c1ccc(C(=O)Nc2ccccc2C(N)=O)cc1`: 11.6 ± 6.2%; for `Cc1cc(CCCOc2c(C)cc(-c3noc(C(F)(F)F)n3)cc2C)on1`: 15.4 ± 3.2%; for `Nc1cc(-c2nc3ccccc3[nH]2)n[nH]c1=O`: 10.7 ± 4.7%.

In the case of `CN(Cc1ccc(C(C)(C)C)cc1)Cc1cccc2ccccc12`, the progeny production came out at 17 ± 17%. Regarding `O=C(O)c1sccc1S(=O)(=O)n1ccc2cc(Br)ccc21`, the progeny production came to 8.33 ± 1.2%. Same read-out and setting: the same measure for `COc1ccc(NS(=O)(=O)c2ccc(Cl)s2)cn1`: 15 ± 3%; for `Nc1cc(N)c2nc(-c3ccccc3)c(Nc3ccc(F)cc3)nc2c1`: 23.5 ± 17%; for `NC(=S)N/N=C/c1ncccc1N`: 18.8 ± 12%.
